Screening data: PubChem, several laboratories
AHR activator: AHR activators, primary screen, cell-based, luminescence, luciferase reporter, human | AHR-responsive luciferase reporter cells | activation, % at 5 µM | 320,000 compounds, 2.5% hits | AID 2796, 2010; in the data active = activation above about 47%;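 note: 0% = vehicle wells and 100% = reference agonist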
Platelet DG rel: inhibitors of platelet dense granule secretion, primary screen, cell-based, MLPCN, human platelets | 300,000 compounds, 0.22% hits | human platelet-rich plasma, SFLLRN dense granule ATP release, luminescence | inhibition, %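 (compounds screened at 7.5 µM in platelet-rich plasma)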;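 active = mean replicate score, as percent of positive control, at or above 50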
pCIP destab: p/CIP-EGFP fusion destabilizers, primary screen, fluorescence, F442A cells | Q05BA5 | 16 h | decrease of EGFP signal, % at 10 µM | 290,000 compounds, 0.01% hits;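 active = EGFP signal decrease of at least 30% at 10 µM or well 3 SD below plate mean, unless failing retest; inactive = the rest, including hits failing retest or dose response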
HIF activator: HIF pathway transcriptional activators, primary screen, cell-based, U2OS HRE-luciferase, luminescence. U2OS HRE-luciferase reporter; normalized: DMSO 0%, desferrioxamine 100%. activation, % at 7.5 µM (by protocol). 300,000 compounds, 0.32% hits;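 active = mean activation of at least 10% of the iron chelator positive control signal, with at least half of replicates also reaching 10%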
PolyA inh: polyadenylation inhibitors in yeast reporter cells, primary screen, luminescence, S. cerevisiae; S. cerevisiae SKY197-pL101 polyadenylation reporter, beta-gal luminescence; efflux-impaired pdr1/pdr3 knockout yeast; score 100 = 6 SD above DMSO; 300,000 compounds, 0.02% hits; AID 1875, 2009; activity score, % at 12 µM;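 active = lowest replicate activity score at least 50, where 100 means six control SD above control mean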;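 note: yeast exposed to compound for 9 h at 30 °C; higher score means more reporter readthrough which indicates perturbed polyadenylation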
AHR act cf: AHR activators, confirmation, cell-based, luminescence, luciferase reporter, human | human cells, AHR-responsive luciferase reporter | AID 2845, 2010 | 2,300 compounds, 87% hits | shares compounds with AHR activator | activation, % at 9 µM; in the data active = activation above about 49%;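 note: HepG2 hepatoma cells carrying a DRE-driven firefly luciferase reporter; 0% = vehicle wells and 100% = reference agonist wells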
PXR counter: human PXR activators, counter-screen for AHR activator project, cell-based, luciferase luminescence. shares compounds with AHR activator. cell-based PXR reporter. activation, % at 11.6 µM. 2,300 compounds, 88% hits; in the data active = activation above about 11%;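 note: human hepatoma DPX-2 cells expressing full-length human PXR; 0% = DMSO and 100% = reference agonist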
Active calls of the source: *; x = not tested or not shown. An excerpt weighted towards active compounds, which were near 2.8% of everything screened.

SMILES	AHR activator	Platelet DG rel	pCIP destab	HIF activator	PolyA inh	AHR act cf	PXR counter
COc1ccc(-c2cc(-c3ccc(Cl)cc3)n[nH]2)c(O)c1	6.6	0.1	2.8	5.9	-11.1	x	x
Cc1ccc(-n2cc(C(=O)c3ccc(N4CCN(C)CC4)cc3)nn2)cc1Cl	89.6*	-2.4	-1.0	-6.8	-6.3	0.7	14.9*
Cc1ccc2sc(NNC(=O)C3COc4ccccc4O3)nc2c1C (stereo unspecified)	137.3*	x	7.6	x	x	65.5*	48.4*
CCCC(=O)Nc1ccc(C(=O)COC(=O)c2cc(C)oc2C)cc1	-2.9	x	x	x	x	x	x
CN(C)S(=O)(=O)c1cccc(C(=O)Nc2cc(Cl)ccc2O)c1	84.0*	8.4	-7.7	1.4	-1.4	46.3	89.8*
CCOC(=O)c1c2ccc(OCC(=O)NN)cc2n2ccccc12	86.1*	0.7	-9.5	0.8	-9.5	89.7*	11.7*
FC(F)(F)c1nnc(-c2ccccc2)nc1N1CCCC1	85.2*	-0.9	-5.6	0.1	-33.5	130.7*	51.7*
Cc1ccc(C(=O)Nc2ccc3c(c2)OCO3)cc1S(=O)(=O)N1CCCC1	82.0*	-0.4	-2.3	1.5	-0.1	70.1*	218.1*
CC1CN(C(=O)c2ccccc2NS(=O)(=O)c2ccc(Cl)cc2)CC(C)O1 (stereo unspecified)	-0.3	x	x	x	x	x	x
CC(C)(C)c1cc(C(=O)N/N=C/c2ccco2)n[nH]1	14.7	-34.0	11.3	1.9	11.4	x	x
O=C(NNC(=O)C1CC1)c1cc2cc3ccccc3nc2s1	109.8*	3.7	0.1	0.4	-11.1	72.1*	12.1*
C=CCNC(=O)CCC(=O)NNc1nc2ccccc2c2nc(-c3ccccc3)nn12	100.0*	7.8	11.1	0.5	6.5	60.6*	12.6*
O=C(Nc1ccc(Cl)cc1)c1ccc(S(=O)(=O)N2CCOCC2)cc1	80.3*	5.7	-14.6	-0.2	-1.5	86.4*	17.4*
Cc1ccc2[nH]c(O)c(N=NC(=O)C(C)n3cnc4ccccc4c3=O)c2c1 (stereo unspecified)	88.2*	-6.0	-9.7	0.2	4.7	69.2*	45.8*
O=C(O)C(Nc1nc(C(F)(F)F)nc2ccccc12)c1ccccc1 (stereo unspecified)	2.8	12.2	5.3	1.6	-4.0	x	x
Nc1ccc(Cl)c(-c2nc3ncccc3o2)c1	0.2	1.1	-10.3	0.2	-9.4	x	x
Cc1ccc(-c2cn(-c3ccccc3)c(=S)[nH]2)cc1C	80.7*	-1.4	-28.4	-21.5	-0.5	11.9	38.2*
COc1ccc(Oc2nc(C)cc(C)c2C#N)cc1	22.1	-2.9	2.4	-0.9	-5.0	x	x
COc1ccc(/C=N/NC(=O)c2nc(-c3ccccc3)cc(-c3ccccc3)n2)cc1	20.0	11.7	-15.6	-0.1	12.9	x	x
Clc1ccc(COc2ccccc2-c2ccnc3ncnn23)cc1	87.3*	-1.5	-12.5	3.1	-8.3	52.1*	65.2*
CCc1ccc(/C=N/NC(=O)c2c[nH]c3ccccc23)s1	85.3*	1.9	0.0	2.1	4.1	38.8	42.3*
COc1cc(NC(=O)c2cc(C3CC3)on2)c(OC)cc1Cl	94.7*	1.2	-22.9	-0.2	8.4	109.8*	14.1*
CCN(CC)S(=O)(=O)c1cccc(NC(=O)COC(=O)c2cncc(Br)c2)c1	0.5	x	x	x	x	x	x
COc1ccc(C(=O)N/N=C/c2ccccc2OC(=O)c2ccccc2)cc1	10.9	9.1	15.7	5.5	-19.3	x	x
COCCCNC(=O)c1cc2c(-c3cccc(OC)c3)nn(C)c2s1	43.7	1.1	10.7	-12.5	-3.0	x	x
SMILES	AHR activator	Platelet DG rel	pCIP destab	HIF activator	PolyA inh	AHR act cf	PXR counter
Nc1ccccc1C(=O)NCC1(c2ccccc2)CCCC1	2.8	-9.8	-0.2	-0.3	-20.1	x	x
CCCCOc1cccc(C(=O)Nc2ccc(NC(=O)c3ccco3)cc2)c1	-1.7	-4.4	-4.9	0.1	0.4	x	x
O=C(NC(=S)Nc1sc2c(c1C(=O)O)CCCC2)c1ccccc1	80.6*	1.2	-0.3	2.0	23.8	111.7*	16.1*
C=CCNc1ncnc2c1[nH]c1ccc(Cl)cc12	109.8*	7.7	-11.1	2.9	-2.6	112.5*	44.4*
CCOc1ccc(OCCC(=O)OCC(=O)Nc2ccc3c(c2)OCCO3)cc1	-0.8	1.5	x	0.9	20.7	x	x
O=C(Nc1ccnc(-c2ccncc2)n1)c1ccccc1Cl	31.3	-0.4	9.3	-1.0	-6.9	x	x
O=C(C1CCCCC1)N1CCN(c2ccnc3cc(Cl)ccc23)CC1	-3.9	0.8	-15.5	-0.4	-0.7	x	x
CON/C=C(\C=Nc1ccc(C(F)(F)F)cc1)c1ncc(C(F)(F)F)cc1Cl	107.6*	2.0	-14.6	-0.6	15.2	103.4*	30.8*
ONC(=Nc1ccc(Cl)cc1)c1ccc(Cl)cc1	117.3*	-0.8	5.5	5.1	-3.1	115.2*	12.4*
CCn1c(=O)c([N+](=O)[O-])c(NCCCn2ccnc2)c2ccccc21	100.6*	-0.6	0.9	0.2	-13.6	93.3*	51.6*
Cc1cc(NC(=O)c2ccc(S(=O)(=O)N(C)CC3CCCO3)cc2)no1 (stereo unspecified)	-1.2	13.4	-2.4	-0.3	-0.2	x	x
COc1ccc(CNC(=O)C2CCN(S(=O)(=O)c3ccc4c(c3)CC(C)N4C(C)=O)CC2)cc1 (stereo unspecified)	-0.4	1.0	-0.2	-1.8	0.5	x	x
Cc1c(/C(Cc2ccccc2)=N/O)c2ccccc2n1C	88.4*	10.3	-7.2	0.0	-2.2	111.1*	178.2*
CSc1ccc(C2NC(=O)c3c(sc4c3CCN(C)C4)N2)cc1 (stereo unspecified)	22.2	-0.1	-17.1	0.1	6.0	x	x
N#CCC1c2ccccc2CCN1C(=O)Nc1ccc(C(F)(F)F)cc1 (stereo unspecified)	103.1*	-4.9	0.4	0.1	-8.1	100.0*	181.0*
Nc1c(C(=O)c2ccccc2)oc2ccc(Br)cc12	79.3*	6.4	-7.8	2.7	-11.7	119.9*	12.4*
COc1ccc(/C=N/NC(=O)c2cccc(NC(=O)c3ccccc3)c2)c(C(=O)O)c1OC	112.9*	4.8	-8.4	0.1	-3.6	94.7*	12.6*
NC(=O)c1c(NC(=O)c2ccccc2)sc2c1CCC2	124.6*	3.8	-15.6	1.3	11.4	146.1*	24.1*
